The list is not random: actives were taken first. Their share in the collection is about 2.9%.
B2AR arrestin ag – beta-arrestin recruitment by human beta2-adrenergic receptor ligands. P07550. HTLA Tango cells, beta-arrestin recruitment, luciferase luminescence, 18 h. Potency, µM (titrated, usually from 46.1 µM), most hits filed as activators. 44,000 tested, under 10 active
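Tango cells (recombinant beta2-AR, beta-arrestin, tTA-driven luciferase), 1500/well in DMEM 1% FBS, treated 18 h at 37 °C with compounds up to 46 µM; luciferin mix added, luminescence read after 15 min; %activity curves fitted and curve-classed.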
GALC G270D up – raises human GALC G270D mutant activity in cells; 145M-Twi-hGALC-G270D cells (Twitcher mouse brain line with human GALC G270D), HMU-beta-Gal fluorescence, 48 h; Potency, µM (highest dose often 57.5 µM), hits mostly activators; actives 0.1% (n = 45,000); also: nearly all actives have a fitted effect of over 65% in size
Target sequence (P54803 whole entry G286D): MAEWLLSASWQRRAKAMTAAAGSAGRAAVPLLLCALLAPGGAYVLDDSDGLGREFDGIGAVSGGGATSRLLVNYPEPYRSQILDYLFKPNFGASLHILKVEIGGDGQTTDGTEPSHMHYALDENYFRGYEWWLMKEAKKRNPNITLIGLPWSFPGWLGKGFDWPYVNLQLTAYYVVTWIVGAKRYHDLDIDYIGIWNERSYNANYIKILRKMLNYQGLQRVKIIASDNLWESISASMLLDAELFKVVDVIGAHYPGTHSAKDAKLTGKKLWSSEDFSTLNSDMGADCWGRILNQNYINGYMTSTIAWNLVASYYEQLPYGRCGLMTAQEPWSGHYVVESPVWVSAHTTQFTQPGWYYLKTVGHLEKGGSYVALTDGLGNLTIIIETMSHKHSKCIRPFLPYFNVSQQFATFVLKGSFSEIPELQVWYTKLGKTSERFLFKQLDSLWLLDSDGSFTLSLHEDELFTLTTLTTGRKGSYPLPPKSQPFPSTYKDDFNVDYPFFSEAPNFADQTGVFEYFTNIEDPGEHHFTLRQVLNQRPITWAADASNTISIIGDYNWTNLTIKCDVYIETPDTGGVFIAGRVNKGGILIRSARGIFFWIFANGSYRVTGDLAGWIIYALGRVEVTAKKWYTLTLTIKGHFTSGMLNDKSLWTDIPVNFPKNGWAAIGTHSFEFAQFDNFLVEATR
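Mutant human GALC (G270D), stably expressed in a Twitcher mouse brain cell line lacking endogenous GALC, is measured in live-treated cells via 6-hexadecanoylamino-4-methylumbelliferyl-β-galactoside hydrolysis (0.1 mM final, pH 5.2) with fluorescent detection.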
TSG101-PTAP inh – inhibitors of HIV-1 PTAP binding to human TSG101, validation; 44,000 tested, under 10 active; Potency, µM (doses to about 115 µM), usual class: inhibitors; Fluorescence polarization, FITC-PTAP peptide/Tsg101, 20 min; Q99816
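Read-out is FITC fluorescence polarization. Compounds were added to Tsg101 binding domain (10 uM final), then FITC-PTAP peptide (50 nM final), 20 min at r.t. Total S+P intensity flags fluorescent compounds.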
GPR32 ag – agonists of human resolvin D1 receptor DRV1 (GPR32). actives 2.5% (n = 48,000). O75388. CHO-K1 GPR32 beta-arrestin PathHunter luminescence, 90 min; zero percent set by DMSO-only wells. activation, % at 76.9 µM;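 active = activation of at least 60% and not above a set upper limit, about 1 call in 100 departs from these limits; inconclusive = activation of 40% to 60%, or above that upper limit; inactive = activation under 40%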
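CHO-K1 cells stably expressing ProLink-tagged GPR32 and Enzyme Activator-tagged beta-arrestin were seeded at 2,500 cells/well overnight, exposed to compounds for 90 min at 37 °C, then read by beta-Gal complementation chemiluminescence after 1 h detection reagent.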
Hits are given with their value; n = inactive; u = inconclusive; x = no result shown; ! = not confirmed by another sample. Unless noted, calls follow the shape of the dose curve; as a rule, active = well fitted curve in the direction sought with a large enough effect; inconclusive = small, poorly fitted or top-dose-only effect, or another doubt; inactive = no such curve, though single readings can be large; an effect the other way counts as inactive or inconclusive.

SMILES | B2AR arrestin ag | GALC G270D up | TSG101-PTAP inh | GPR32 ag
CCOC(=O)C(=O)CCc1ccccc1 | x | n | x | n
CCN(CC)S(=O)(=O)c1ccc2c(c1)N(CC(=O)N1CCN(c3ccccc3F)CC1)C(=O)CO2 | n | n | n | n
COc1cc2ccccc2cc1C(=O)Nc1cccc(-c2nc3cc(C)c(C)cc3o2)c1 | n | n | n | n
CCOc1ccccc1OCC1CNCCO1 (centres undefined) | x | n | x | n
Cc1cc(C)cc(NS(=O)(=O)c2ccc3[nH]cc(C(=O)NCCc4ccccc4)c(=O)c3c2)c1 | n | n | n | 79
CC(=O)c1cccc(NC(=O)C2CCN(c3nnc(-n4cccc4)s3)CC2)c1 | n | n | n | u
CCCc1c(OCCCCc2nn[nH]n2)ccc(C(C)=O)c1O | x | n | x | 87
O=C(Cn1ncc2c1-c1ccccc1OC2)N1CCN(c2ccccc2F)CC1 | n | n | n | 92
COc1ccccc1-c1cc(C(F)(F)F)nc(S(=O)(=O)CCCC(=O)Nc2cc(OC)c(OC)c(OC)c2)n1 | n | n | n | 80.5
O=C(CS(=O)Cc1ccco1)NC/C=C\COc1cc(CN2CCCCC2)ccn1 (centres undefined) | x | n | x | n
CCCCCOc1ccccc1/C(=C\SC)n1ccnc1 | x | n | x | n
CC(C)c1ccc(NC(=O)Cn2c(=O)oc3cc(S(=O)(=O)N4CCCC4)ccc32)cc1 | n | n | n | 97
Cc1ccc(Cn2c(C)c(CNCc3ccc(OC(C)C)cc3)c(C(=O)O)c2C)cc1 | n | n | n | 85.6
COc1cc2nc(SCC(=O)Nc3c(C)cc(C)cc3C)n3nc(CCn4c(C)nc5ccccc54)nc3c2cc1OC | n | n | n | 83
Cc1ccc(N(CC(C)C)S(=O)(=O)c2nnc(NC(=O)c3cccs3)s2)cc1 | n | n | n | n
CCOc1ccc(C(=O)NCCc2csc(-c3cccc(F)c3)n2)cc1OCC | n | n | n | n
Cc1ccccc1Nc1c(-c2cccnc2)nc2cccc(C)n12 | n | n | n | n
O=C(Cn1c(=O)nc(-c2ccccc2)c2cc(Cl)ccc21)NCCc1ccccc1 | n | n | n | n
Cc1cccc(NC(=O)Cn2c(=O)oc3cc(S(=O)(=O)NCc4ccccc4)ccc32)c1 | n | n | n | 65
CN(CC(=O)Nc1ccc(Br)cc1)S(=O)(=O)c1cccc2nsnc12 | n | n | n | n
CCCCCCn1c(=O)c2c(ncn2C)n(C)c1=O | x | n | x | n
Cc1ccc(Nc2c3c(nc4ccccc24)CCC3)cc1F | n | n | n | n
COc1cccc(C(=O)N2CCC(c3nc4ccccc4s3)CC2)c1 | n | n | n | 95.0
CC(=O)N1c2ccc(S(=O)(=O)NCC3CCC(C(=O)Nc4ccc(F)cc4)CC3)cc2CC1C (centres undefined) | n | n | n | 68
COc1ccc(NC(=O)c2ccc(NC(=O)CCS(=O)(=O)c3cccs3)cc2)cc1Cl | n | n | n | u
SMILES | B2AR arrestin ag | GALC G270D up | TSG101-PTAP inh | GPR32 ag
COc1ccc2c(C)c(CCC(=O)NCCc3ccc(Cl)cc3)c(=O)oc2c1 | n | x | n | 108
COc1ccccc1N1CCN(CC(O)COc2ccc(Cl)c(C)c2)CC1 (centres undefined) | n | n | n | 118
COC(=O)C1=C(C)NC(C)=C(C(=O)OCCc2ccc(N3CCN(C(c4ccccc4)c4ccccc4)CC3)cc2)C1c1cccc([N+](=O)[O-])c1 (centres undefined) | x | n | x | n
Cc1cccc(NC(=O)C2(C)Cc3ccccc3C(=O)O2)c1 (centres undefined) | n | n | n | n
CC1CCN(S(=O)(=O)c2nnc(NC(=O)c3cccc(Cl)c3)s2)CC1 | n | n | n | 69
CCOc1cccc(C(=O)Nc2ccc3oc(-c4cccnc4)nc3c2)c1 | n | n | n | 107
Cc1cccc(C)c1Nc1c(-c2ccccn2)nc2ccc(Cl)cn12 | n | n | n | n
Cc1cccc(C)c1Nc1c(-c2ccccc2Cl)nc2cnccn12 | n | 22µM | n | n
Cc1cc(C)cc(N(CC(=O)Nc2ccc(C(F)(F)F)cc2)S(=O)(=O)c2c(C)[nH]c(=O)[nH]c2=O)c1 | n | n | n | 112
CCC(C(=O)N(C)Cc1ccccc1)n1nc(C)c2sc3ccccc3c2c1=O (centres undefined) | n | n | n | n
COc1ccc(C(=O)NCC(c2cccs2)S(=O)(=O)c2ccc(F)c(C)c2)cc1 (centres undefined) | n | n | n | 66
COCCCNC(=O)c1ccc(-c2nc(CS(=O)(=O)c3ccc(C)cc3)c(C)o2)cc1 | n | x | n | n
Cc1ccc(Nc2nc(N)nc(CSc3nc4ccccc4s3)n2)cc1 | n | n | n | 83
C=C(CC)C(=O)c1ccc(OCC(=O)O)c(Cl)c1Cl | x | n | x | 89.6
CCCN1C[C@H](CSC)C[C@@H]2c3cccc4[nH]cc(c34)C[C@H]21 | x | n | x | 79!
O=C(C1CC1)N1CCc2cc(Br)cc(S(=O)(=O)Nc3ccc(C(F)(F)F)cc3)c21 | n | n | n | 65
CCC(Oc1ccccc1)C(=O)N1CCN(Cc2cc(=O)n3nc(-c4cccc(C)c4)sc3n2)CC1 (centres undefined) | n | n | n | 61
O=C(NCCc1nc2ccccc2n1Cc1ccc(Cl)cc1Cl)c1ccco1 | n | n | n | n
O=C(c1ccc(F)cc1)N1CCN(CCc2ccncc2)CC1 | n | n | n | n
OC[C@H]1O[C@@H](OCCc2ccc(O)cc2)[C@H](O)[C@@H](O)[C@H]1O | x | n | x | n
Cc1cc(C)cc(N(CC(=O)Nc2ccc(C)cc2Cl)S(=O)(=O)c2c(C)[nH]c(=O)[nH]c2=O)c1 | n | n | n | 79
Cc1oc(-c2cccc(Cl)c2)nc1CS(=O)(=O)CC(=O)NC(C)CCc1ccccc1 (centres undefined) | n | n | n | n
CSc1ccc(CCNC(=O)Cn2ncc3c(=O)oc4ccc(C)cc4c32)cc1 | n | n | n | n
Cc1cc(C)cc(NC(=O)Cn2nnc(C(=O)Nc3cc(C)cc(C)c3)c2N)c1 | n | n | n | 84
COc1ccc(C(=O)NCCc2csc(-c3ccc(Cl)cc3)n2)cc1 | n | n | n | 87
SMILES | B2AR arrestin ag | GALC G270D up | TSG101-PTAP inh | GPR32 ag
COc1ccc(N2CCN(CC(O)COc3ccc(C)cc3C)CC2)cc1 (centres undefined) | n | n | n | 67
COc1ccc(C)c2sc(N3CCN(C(=O)c4ccco4)CC3)nc12 | n | n | n | 86
COc1ccnc2c1CCCCC2S(=O)c1nc2ccccc2[nH]1 (centres undefined) | x | n | x | n
COc1cc(C(=O)NCCc2sc(-c3ccc(C)cc3)nc2C)cc(OC)c1OC | n | n | n | n
COc1ccc(C(=O)NCCc2csc(-c3ccc(Cl)cc3)n2)c(OC)c1 | n | n | n | 70
COc1ccc(-c2nc3scc(CCNS(=O)(=O)c4ccc(F)c(C(F)(F)F)c4)n3n2)cc1OC | n | n | n | n
COc1ccc2c(C)c(CCC(=O)NCCc3ccc(OC)c(OC)c3)c(=O)oc2c1 | n | x | n | 68
COc1ccc(CCNc2ncnc3c2cnn3-c2ccc(F)cc2)cc1 | n | n | n | 66.4
COC(=O)CSc1nnc2n(-c3ccccc3)c(=O)c3c4c(sc3n12)COC(C(C)C)C4 (centres undefined) | n | n | n | 65

From PubChem BioAssay
